Test results taken from PubChem BioAssay AID1498 (National Center for Advancing Translational Sciences (NCATS), 2009).
Records with an inconclusive call do not appear. Calls of active or inactive are those of the source. Calls follow the shape of the full dose curve.

Experiment: Confirmation Concentration-Response Assay for Modulators of Lamin A Splicing
Conditions: HeLa lamin A splicing GFP/RFP minigene, Acumen, 48 h; RFP activity: RFP channel at top concentration, at 46.1 µM; ratio activity: GFP/RFP ratio at top concentration, at 46.1 µM; series mostly up to 46.1 µM; GFP activity change, negative = decrease: at the top concentration
Text: NCGC Assay Overview: Hutchinson-Gilford Progeria Syndrome (HGPS) is a pediatric premature aging disease caused by a spontaneous mutation in the lamin A/C (LMNA) gene. The mutation activates a cryptic splice site in the LMNA pre-mRNA which results in production of a pre-lamin A protein that cannot be processed properly. The mutant protein accumulates in the nucleus and negatively affects numerous cellular functions. Correction of the splicing defect in HGPS patient cells using a targeted oligonucleotide (exo11) leads to reversal of the cellular disease phenotypes. To identify small molecule modulators of aberrant LMNA splicing, a homogenous assay was constructed in HeLa cells that used a GFP containing minigene to report on correction of aberrant splicing in lamin A and a RFP (DsRed2) to report on cell viability, uniformity and nonspecific effects on the assay signal. This assay was adapted to laser-scanning microplate cytometry (Acumen, TTP Labtech) where miniaturization of the assay to a 1,536-well plate format was possible. Select compounds active in the primary screen (AID 1487) were chosen for confirmation based on potency, efficacy, SAR and activity in other assays in PubChem and at NCGC. References: Bowen, W. P.; Wylie, P. G. Application of Laser-Scanning Fluorescence Microplate Cytometry in High Content Screening. Assay Drug Dev Technol 2006;4:209-221. Scaffidi P, Misteli T. Reversal of the cellular phenotype in the premature aging disease Hutchinson-Gilford progeria syndrome. Nat. Med. 2005;11:440-445.
NCGC Assay Protocol Summary: Reagents/Controls: Stable clones expressing DsRed2 and lamin A-EGFP were generated by Cell and Molecular Technologies in S3 HeLa cells. HeLa cells were prepared for the assay when they were 70-90% confluent. The cells were counted and resuspended in Opti-MEM I (no phenol red; Gibco), 2% FBS, 1% penicillin/ streptomycin (Gibco) at concentration of 120 cells/uL concentration. The suspension was passed through a Falcon basket filter with pore size 40um (Beckton Dickson). Control titrations: column […] 1536-well plate contained a sixteen point titration (1:2 dilutions) in duplicate of ancitabine (Sigma: A8598) beginning at 40 uM final concentration. Column 2 contained a sixteen point titration (1:2 dilutions) of cycloheximide beginning at 1.4 mM final concentration. Column 3 contained ancitabine at 40 uM and column 4 contained was the vehicle control (0.5% DMSO final concentration). Assay Steps: 5 uL of HeLa cells were plated in Aurora LoBase black clear bottom (cyclic-olefin polymer) 1536-well plates at a final density of 600 cells/well. Controls and library compounds were added with a 1536-well pin array using the Kalypsys pin-tool. The plates were then incubated for 48 hrs in a cell-culture incubator (37 °C; 5% CO2, 98% humidity). Following incubation the plates were read on the Acumen Explorer using the 488 nm laser. Data was collected on objects between 10 and 100 um in size. Cell objects were defined by a 15 um width x 10 um depth filter. The ratio of the total object intensity in PMT1 (500-530 nm emission; GFP) over PMT3 (575-640 nm emission; RFP) was calculated for analysis. Keywords: NIH Roadmap, MLSCN, MLI, MLSMR, qHTS, NCGC, lamin A, Progeria, RNA splicing.

Row | SMILES | GFP activity change, negative = decrease | ratio activity [%] | RFP activity [%]
1 | COc1ccc(O)c(/C=N/NC(=O)c2ccc(OCc3cccc(Br)c3)cc2)c1 | -21.1% (inactive) | -5.52 | -32.5
2 | Cc1noc(C)c1-c1ccc2ncnc(NCc3ccc(C(C)(C)C)cc3)c2c1 | -6.32% (inactive) | -12.9 | -7.69
3 | Cc1cc(/C=N/n2cnnc2)c(C)n1-c1cccc(C(=O)O)c1 | -22.5% (inactive) | -3.02 | -18.9
4 | CC(C)(C)n1nnnc1C(c1ccc2ncccc2c1)N1CCSCC1 (configuration not stated) | -12.4% (inactive) | -14.8 | -8.12
5 | Cc1cccc(C)c1OC[C@H](C)N | -32.5% (inactive) | -11.5 | -24.1
6 | C/C(=N\NC(=O)C(c1ccncc1)N1CCOCC1)c1ccc(Br)cc1 (configuration not stated) | -10.9% (inactive) | -18.1 | 7.84
7 | Cc1noc(C)c1-c1ccc2ncnc(NCc3cccc(-c4ccccc4)c3)c2c1 | 1.82% (inactive) | -27.8 | 22.9
8 | O=C(Nc1ccc(F)cc1)c1nc[nH]c1C(=O)Nc1ccccc1[N+](=O)[O-] | -23.1% (inactive) | -10.8 | -25.1
9 | Cc1cc(Nc2ccccc2)nc2cc(O)ccc12 | -18.1% (inactive) | -18.8 | 11.6
10 | O=C(c1ccc(Cl)c(Cl)c1)N1CCC(=O)N(C(COCc2cccc(C(F)(F)F)c2)Cc2ccccc2)CC1 (configuration not stated) | -32.8% (inactive) | -24.5 | 13.3
11 | Cc1nc2ccc(NC(=O)c3ccc(Cl)c(S(=O)(=O)N(C)c4ccccc4)c3)cc2s1 | -33.3% (inactive) | -11.5 | -26.7
12 | Cn1c(Sc2ccccc2Cl)c(C=O)c2ccccc21 | -13.3% (inactive) | 0.328 | -2.07
13 | CC1=NS(=O)(=O)c2cc(Cl)ccc2N1 | -18.6% (inactive) | -9.16 | -10.7
14 | Cc1ccc(S(=O)(=O)N(CC(=O)Nc2ccccc2C(=O)O)c2cccc(Cl)c2C)cc1 | 7.34% (inactive) | -14.3 | 26.8
